# Reference: the supplement of paper PMC8728848
# The entries come from a sample that favours the strongest signals as a whole.
# B1: Epa3to1 (Candida glabrata) (protein)
# chain: MGSSHHHHHHSSGLVPRGSHMKRELSSQNPFGYPIGCSPQDVAIIPGLTMELYSYPIVSGTPPNCYDASYVDPEYPRTGYLKRKMVGKSTGVTGNLNYKYSVEKACMVKYGNLPAGYNYNEPLTVSNFTMILYGYFKAQTTGLHTFFVNADDLLYINFGAGNAFDCCKREDSKTKLGEYVAYDIWHVDSSKNKVSLFLEKDLYYPIRMFFNNREYDSSLDLSFSVNGATDQISDFSGYLYSVPDQPDTCPAHIGYDTTCR
# Columns and labels:
# Assay in all cases: glycan array binding signal (z-score within array); higher = stronger binding
# Settings in all cases: glycan notation: IUPAC condensed, linker removed
# [1] = molecular target: Gal(b1-4)GlcNAc(b1-3)[Fuc(a1-3)GlcNAc(b1-6)]Gal(b1-4)Glc
# How it was run: (§1)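 Negative Z-scores can be read as non-binding. The Z-score is calculated within each array and then averaged across arrays of one protein sequence at different concentrations or buffers and across linkers. Arrays, 3228 in all, were curated from the Consortium for Functional Glycomics database and kept only where the protein sequence was available.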
# [2] = molecular target: Gal(b1-4)GlcNAc(b1-6)Gal(b1-4)GlcNAc
# How it was run: as §1
# Gal3S6S(b1-4)GlcNAc = molecular target: Gal3S6S(b1-4)GlcNAc
# How it was run: as §1
# Gal6S(b1-3)GlcNAc6S = molecular target: Gal6S(b1-3)GlcNAc6S
# How it was run: as §1
# Gal6S(b1-4)Glc6S = molecular target: Gal6S(b1-4)Glc6S
# How it was run: as §1
# Gal6S(b1-4)GlcNAc6S = molecular target: Gal6S(b1-4)GlcNAc6S
# How it was run: as §1
# GalNAc(b1-3)Gal = molecular target: GalNAc(b1-3)Gal
# How it was run: as §1
# GlcA(b1-6)Gal = molecular target: GlcA(b1-6)Gal
# How it was run: as §1
# [3] = molecular target: GlcNAc(a1-4)Gal(b1-3)GlcNAc
# How it was run: as §1
# [4] = molecular target: GlcNAc(a1-4)Gal(b1-4)GlcNAc
# How it was run: as §1
# [5] = molecular target: GlcNAc(a1-4)Gal(b1-4)GlcNAc(b1-3)Gal(b1-4)[Fuc(a1-3)]GlcNAc(b1-3)Gal(b1-4)[Fuc(a1-3)]GlcNAc
# How it was run: as §1
# [6] = molecular target: GlcNAc(b1-2)[GlcNAc(b1-6)]Man(a1-6)[GlcNAc(b1-2)Man(a1-3)]Man(b1-4)GlcNAc(b1-4)GlcNAc
# How it was run: as §1
# GlcNAc(b1-3)Fuc = molecular target: GlcNAc(b1-3)Fuc
# How it was run: as §1
# [7] = molecular target: GlcNAc(b1-3)Gal(b1-4)GlcNAc(b1-3)GalNAc
# How it was run: as §1
# [8] = molecular target: GlcNAc(b1-4)GlcNAc(b1-4)GlcNAc(b1-4)GlcNAc(b1-4)GlcNAc
# How it was run: as §1
# [9] = molecular target: Neu5Ac(a2-3)Gal(b1-4)GlcNAc(b1-6)[Neu5Ac(a2-3)Gal(b1-3)]GalNAc
# How it was run: as §1
# [10] = molecular target: Neu5Ac(a2-3)Gal(b1-4)GlcNAc6S
# How it was run: as §1
# [11] = molecular target: Neu5Ac(a2-3)[GalNAc(b1-4)]Gal(b1-4)GlcNAc
# How it was run: as §1
# [12] = molecular target: Neu5Ac(a2-6)Gal(b1-4)GlcNAc(b1-2)Man
# How it was run: as §1
# [13] = molecular target: Neu5Ac(a2-6)Gal(b1-4)GlcNAc(b1-3)Gal(b1-3)GlcNAc
# How it was run: as §1
# [14] = molecular target: Neu5Ac(a2-6)Gal(b1-4)GlcNAc(b1-3)Gal(b1-4)GlcNAc(b1-3)Gal(b1-4)GlcNAc(b1-2)Man(a1-3)[Neu5Ac(a2-6)Gal(b1-4)GlcNAc(b1-3)Gal(b1-4)GlcNAc(b1-3)Gal(b1-4)GlcNAc(b1-2)Man(a1-6)]GalNAc
# How it was run: as §1
# [15] = molecular target: Neu5Ac(a2-6)GalNAc(b1-4)GlcNAc6S
# How it was run: as §1
# [16] = molecular target: Neu5Ac(a2-8)Neu5Ac(a2-8)Neu5Ac(a2-3)Gal(b1-4)Glc
# How it was run: as §1
binder,measurement,setting,value
B1,glycan array binding signal (z-score),[1],2.39
same,glycan array binding signal (z-score),[2],0.054
same,glycan array binding signal (z-score),Gal3S6S(b1-4)GlcNAc,0.487
same,glycan array binding signal (z-score),Gal6S(b1-3)GlcNAc6S,4.12
same,glycan array binding signal (z-score),Gal6S(b1-4)Glc6S,6.81
same,glycan array binding signal (z-score),Gal6S(b1-4)GlcNAc6S,9.56
same,glycan array binding signal (z-score),GalNAc(b1-3)Gal,0.105
same,glycan array binding signal (z-score),GlcA(b1-6)Gal,0.35
same,glycan array binding signal (z-score),[3],-0.807
same,glycan array binding signal (z-score),[4],-0.345
same,glycan array binding signal (z-score),[5],-0.037
same,glycan array binding signal (z-score),[6],-0.435
same,glycan array binding signal (z-score),GlcNAc(b1-3)Fuc,-0.291
same,glycan array binding signal (z-score),[7],0.229
same,glycan array binding signal (z-score),[8],4.95
same,glycan array binding signal (z-score),[9],-0.382
same,glycan array binding signal (z-score),[10],-0.83
same,glycan array binding signal (z-score),[11],-0.706
same,glycan array binding signal (z-score),[12],-0.272
same,glycan array binding signal (z-score),[13],4.57
same,glycan array binding signal (z-score),[14],0.07
same,glycan array binding signal (z-score),[15],-0.365
same,glycan array binding signal (z-score),[16],0.154
